Compound activity deposited in PubChem BioAssay by National Center for Advancing Translational Sciences (NCATS).
Shown are actives, neighbours in structure and some others; about 7.9% of the full set was active somewhere.
FMDV inh: antivirals against foot and mouth disease virus | FMDV antiviral cell-based qHTS | Potency, µM (doses to about 57.9 µM), for inactives: at the top dose activity change, negative = inhibition, actives largely listed as inhibitors | hit rate 1.2% among 410,000 | AID 1159524; calls by dose curve; tested in HEK293T cells; also: read-out not given here; potency is read from the fitted curve at half-maximal effect; nearly all actives have a fitted effect of over 45% in size
Lassa entry inh: inhibitors of Lassa virus binding or cell entry; Lassa virus pseudotype entry inhibition, cell reporter; Potency, µM (highest dose often 37.9 µM), inactives show top-dose activity change, negative = inhibition, actives largely listed as inhibitors; hit rate 1.2% among 300,000; AID 540256; calls by dose curve; tested in HEK293 cells; also: potency is read from the fitted curve at half-maximal effect; nearly all actives have a fitted effect of over 50% in size
HCMV antiviral: blocks human cytomegalovirus replication; HFF cells, HCMV-luciferase reporter, 72 h; hits give low values; hit rate 4.5% among 410,000; AID 1259415; activity change, negative = inhibition, % at 57.5 µM; in the data active = activity change below about -60%; inconclusive = no clear call, values can overlap the other calls; inactive = above about -39%
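Screen run at 2 compound doses on HFFs infected with reporter HCMV, MOI 1 PFU/cell. Luciferase activity from cell lysates at 72 h post infection gave inhibition relative to buffer-only and Salinomycin wells.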
MARV entry inh: Marburg virus entry inhibition; Potency, µM (doses to about 37.8 µM), inactives show at the top dose activity change, negative = inhibition, actives largely listed as inhibitors; Marburg virus pseudotyped entry inhibition, cell reporter; AID 540276; hit rate 1.8% among 300,000; calls by dose curve; tested in HEK293 cells; also: potency is read from the fitted curve at half-maximal effect
HCV inhibitor: blocks hepatitis C virus; Potency, µM (doses to about 41.8 µM), without a hit: at the top dose activity change, negative = inhibition, actives largely listed as inhibitors; Huh7.5.1 HCVcc-Cre infection, luciferase reporter, 44 h; hit rate 3.4% among 340,000; active = well fitted inhibition curve with a large enough effect; inconclusive = small, poorly fitted or top-dose-only effect, or another doubt; inactive = no such curve, though single readings can be large or run the other way; also: potency is read from the fitted curve at half-maximal effect
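Whole-lifecycle infectious HCVcc-Cre system; cells 1,000/well, compound then virus (~0.5 moi) added 4 h after plating, 44 h culture. Luciferase read 15 sec following 15 min substrate incubation, room temp.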
* hit, by the source's call; ? = inconclusive; . = no result shown; [ ] = another dose, or the depositor's remark. % is scaled to controls: 0 for no effect and ±100 for the full control effect.

SMILES	FMDV inh	Lassa entry inh	HCMV antiviral	MARV entry inh	HCV inhibitor
Cc1ccc(OCCC(=O)N(Cc2ccccc2)c2c(N)n(Cc3ccccc3)c(=O)[nH]c2=O)cc1	-24%	?	-81*	?	11µM*
C=CCC[C@H](Cc1ccc(F)cc1)C(=O)OC[C@@H](NC(=O)[C@@H](CC=C)CC(=O)N[C@@H](CO)Cc1ccccc1)C(C)(C)C	-1%	.	61	.	22µM*
O=C(/C(=N\Nc1ccc([N+](=O)[O-])cc1)Sc1nnnn1-c1ccccc1)c1ccccc1	?	12%	-18	0.89µM*	41%
COCCNC(=O)C1(C)CCN(Cc2csc(-c3ccc(Cl)cc3)n2)C1 (stereo unspecified)	-15%	.	-17	.	.
COc1ccc(/C=C(/NC(=O)c2ccco2)C(=O)N2CCc3ccccc32)cc1OC	-8%	7.9µM*	56	-6%[46.1 µM]	5%
COc1ccc(CCn2cc3c(c2-c2ccccc2Br)c(=O)n(C)c(=O)n3C)cc1OC	0%	0%[46.1 µM]	2	?	.
OCc1cnc(SCc2cccc(F)c2)n1Cc1ccc(F)cc1	-10%	17%[46.1 µM]	-71*	.	.
Cc1ccc2c(c1)N(C(=O)CCC(=O)N1CCN(c3ccccn3)CC1)CC(C)O2 (stereo unspecified)	-8%	.	-71*	.	-10%
Cc1ccc(Nc2nc(NCc3ccco3)c3ccccc3n2)cc1	-42%	2.8µM*	-82*	?	3.5µM*
CC(C)n1ncc2c(C(=O)Nc3ccc(S(N)(=O)=O)cc3)cc(C3CC3)nc21	?	.	46	.	-26%
COc1ccc2c(c1)C1=C(CC2)C(c2ccc(C)cc2)NC(=S)N1 (stereo unspecified)	-1%	.	?	.	11µM*
COc1ccc(/C=C/C(=O)OCC(=O)N2CC(=O)Nc3ccccc32)cc1	0%	-10%	-34	-25%	-4%
CC(=NNC(=S)SCc1ccccc1)c1ccccn1	?	1.6µM*	-97*	0.89µM*	0.32µM*
Cc1ccsc1C(=O)N1CCC1(C)C(=O)Nc1ccc2c(c1)OCCO2 (stereo unspecified)	2%	.	6	.	.
CCCC[n+]1ccn(C2=C([O-])c3ccccc3C(=O)/C2=N\S(=O)(=O)c2ccc(Cl)cc2)c1	-15%	.	-73*	.	?
Cc1ccc2sc(N(CCCN(C)C)C(=O)c3ccc(S(=O)(=O)N(C)C)cc3)nc2c1C	-20%	.	-27	.	?
CCc1nc2ccc(C(=O)Nc3ccc(OC)c(OC)c3)cn2c1N(C)Cc1ccc(OC)cc1	-24%	.	50	.	.
C[N+]1(C)CCC(OC(=O)C(O)(c2ccccc2)C2CCCC2)C1 (stereo unspecified)	-4%	.	-90*	.	-4%
Clc1ccc(OCCCN2CCCC2)cc1Cl	-5%	?	10	?	?
CCN1CCCC1CN(Cc1cc2ccc(C)cc2[nH]c1=O)C(=S)Nc1ccc(OC)cc1 (stereo unspecified)	-16%	?	?	5%	-20%
COc1ccc(NC(=O)Cn2nnc(C(=O)NCc3ccccc3Cl)c2N)cc1Cl	10%	-15%[46.1 µM]	13	.	.
CC(C(=O)NCc1cccs1)N1CCN(S(=O)(=O)c2ccc3c(c2)OCCCO3)CC1 (stereo unspecified)	-24%	-7%	-8	?	?
O=C(Nc1ccc(-c2nc3ncccc3o2)cc1)c1ccc([N+](=O)[O-])o1	4%	5%[46.1 µM]	-76*	-3%[46.1 µM]	3.5µM*
CC(C)(C)C(=O)N1CCN(c2ccnc3cc(Cl)ccc23)CC1	?	.	-98*	.	?
CCC(C(=O)Nc1ccccc1F)n1nc(C)c2c(C)n(-c3ccccc3)nc2c1=O (stereo unspecified)	-5%	.	?	.	-15%
SMILES	FMDV inh	Lassa entry inh	HCMV antiviral	MARV entry inh	HCV inhibitor
COc1ccc(NC(=O)C2CCN(c3nc(C)nc4c3CCC4)CC2)cc1	?	?	-70*	?	3.5µM*
Cc1cc(N2CCN(Cc3nc(-c4ccc(F)cc4)oc3C)CC2)cc(C)n1	-24%	.	?	.	?
O=C(CSc1nc2ccccc2s1)N1N=C(c2cccs2)CC1c1ccc(F)cc1 (stereo unspecified)	0%	-11%	11	?	5%
Cc1cccc(C)c1NC(=O)C1(C)CSCC(=O)N1CCCn1ccnc1 (stereo unspecified)	-10%	.	-18	.	.
O=C1C=CC(=O)N1CCCCCCCCCCN1C(=O)C=CC1=O	20µM*	?	-34	?	?
Cc1ccc(-c2c3c(=O)n(C)c(=O)n(C)c3c3n2-c2ccccc2NC3c2ccc(C)cc2O)cc1 (stereo unspecified)	-26%	8%[46.1 µM]	-96*	?	.
COc1ccc(S(=O)(=O)N2CCCCCC2)cc1C(=O)N(C)Cc1ccc(Cl)cc1Cl	0%	?	-29	?	11µM*
OCCN1CCN(Cc2ccc3c(c2)CN(Cc2cccn2-c2ccccn2)CCO3)CC1	-12%	.	.	.	.
Cc1ccc2oc(C(=O)NCC(c3ccco3)N3CCCC3)c(C)c2c1 (stereo unspecified)	-13%	.	-15	.	32µM*
Cc1noc(C)c1COC(=O)c1cccc(S(=O)(=O)N2c3ccccc3CC2C)c1 (stereo unspecified)	?	?	-3	?	11µM*
Cc1cccc(C)c1NC(=O)CN1CCN(CCCC(c2ccc(F)cc2)c2ccc(F)cc2)CC1	0%	.	6	.	2µM*
Cc1cc(N2CCOCC2)nc2ccc(NC(=O)C3CCCCC3)cc12	12%	.	5	.	.
O=C(c1ccc(-c2ccc(Cl)cc2)o1)N1CCN(S(=O)(=O)c2cccs2)CC1	-22%	.	-61*	.	?
CC(C)Cn1c(SC(C)C(=O)Nc2ccc3c(c2)OCCO3)nc2ccccc2c1=O (stereo unspecified)	.	12µM*	?	?	-17%
CCOc1c(Br)cc(/C=N\NC(=O)c2ccccc2)cc1OC	-28%	12%	-63*	?	?
Cc1ccc(-n2c(SCC(=O)NNC(=S)Nc3ccccc3)nc3ccccc3c2=O)cc1	-15%	1%	?	8.9µM*	0%
S=C(c1ccc(Cl)cc1)N1CCOCC1	1%	-1%	-25	2%	7%
Cc1cc(=O)nc2c3ccccc3n(CC(=O)NC(C)c3ccc4c(c3)OCCO4)n12 (stereo unspecified)	-20%	22%[46.1 µM]	12	-27%[46.1 µM]	-5%
O=C(COC(=O)C12CC3CC(CC(C3)C1)C2)Nc1ccc2[nH]c(=O)[nH]c2c1	27%	?	.	-1%[46.1 µM]	4%
Cc1cc(Cl)c(S(=O)(=O)Nc2ccc3c(c2)OCCO3)cc1OCC(=O)NC1CCCCC1	?	-51%	-70*	?	-19%
Cn1c(CNc2ccc(Cl)cc2)nc2ccccc21	-3%	?	296	-18%	20µM*
O=C(Nc1ccnn1C1CCN(Cc2ccc(C#CCCO)cc2)CC1)c1cccc(F)c1	-17%	-6%[46.1 µM]	35	0%[46.1 µM]	-13%
CCOC(=O)c1ccc(NC(=O)c2ccc(CN3CCc4ccccc4C3)cc2)cc1	?	-23%	-33	?	1.4µM*
Cc1cc(C(=O)CSc2nnc(-c3cccs3)n2Cc2ccccc2)c(C)n1C	-6%	4%	-38	?	?
C=C(C(=O)OCC)C(=O)c1ccccc1	.	.	.	-7%[14.2 µM]	.
CCC(C(=O)Nc1c(C)cc(C)cc1C)n1c(=O)c(-c2ccccc2NC(C)=O)nc2ccccc21 (stereo unspecified)	-9%	?	-2	-4%[46.1 µM]	.
